Assay outcomes as filed in PubChem BioAssay.
In the library only some 7.8% were active in any assay of this set; here they are far more common.
LASV entry inh: Lassa virus entry inhibition | Lassa virus pseudotype entry inhibition, cell reporter | Potency, µM (series often up to 37.9 µM), for inactives: at the highest dose activity change, negative = inhibition, hits mostly inhibitors | 300,000 tested, 1.2% active | AID 540256; calls by dose curve; tested in HEK293 cells; note: potency is the fitted concentration of half-maximal effect; nearly all actives have a fitted effect of over 50% in size
MARV entry inh: blocks Marburg virus binding to or entry into cells | Marburg virus pseudotyped entry inhibition, cell reporter | Potency, µM (doses to about 37.8 µM), without a hit: at the top dose activity change, negative = inhibition, actives largely listed as inhibitors | 300,000 tested, 1.8% active; calls by dose curve; tested in HEK293 cells; note: potency is the fitted concentration of half-maximal effect
HCV inh: inhibitors of hepatitis C virus infection; Huh7.5.1 HCVcc-Cre infection, luciferase reporter, 44 h; Potency, µM (doses to about 41.8 µM), inactives show top-dose activity change, negative = inhibition, usual class: inhibitors; 340,000 tested, 3.4% active; AID 651820; active = well fitted inhibition curve with a large enough effect; inconclusive = small, poorly fitted or top-dose-only effect, or another doubt; inactive = no such curve, though single readings can be large or run the other way; note: potency is the fitted concentration of half-maximal effect
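Infectious HCVcc-Cre (~0.5 moi) was added to cells just after compound, with cells seeded 4 h earlier at 1,000 per well. Luciferase activity after 44 h culture reported infection; substrate was incubated 15 min at room temperature before reading.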
Vaccinia Venus: inhibitors of vaccinia virus (Venus reporter); Vaccinia virus Venus reporter expression, fluorescence; 330,000 tested, 0.46% active; Potency, µM (series often up to 36.5 µM), inactives show at the highest dose activity change, negative = inhibition, hits mostly inhibitors; AID 720580; calls by dose curve; tested in A549 cells; note: potency is the fitted concentration of half-maximal effect; nearly all actives have a fitted effect of over 30% in size
VACV mCherry inh: inhibitors of vaccinia virus infection (mCherry reporter signal) | Vaccinia virus mCherry reporter infection, fluorescence | Potency, µM (highest dose often 36.5 µM), without a hit: at the top dose activity change, negative = inhibition, usual class: inhibitors | 310,000 tested, 0.63% active | AID 720579; calls by dose curve; tested in A549 cells; note: potency is the fitted concentration of half-maximal effect; nearly all actives have a fitted effect of over 35% in size
HCMV inh: blocks human cytomegalovirus replication | HFF cells, HCMV-luciferase reporter, 72 h; stronger effect = lower value | activity change, negative = inhibition, % at 57.5 µM | 410,000 tested, 4.5% active; in the data active = activity change below about -60%; inconclusive = no clear call, values can overlap the other calls; inactive = above about -39%
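Steps: HFFs plated, 16 h 37C; compounds added; HCMV-luciferase added to MOI 1 PFU/cell; 72 h 37C; OneGlo reagent, 5 min room temperature; luminescence read, normalized to controls.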
Starred values were filed as active, the others as inactive; i = inactive; ? = inconclusive; nt = no result given; + = active, no number; ! = not active in a repeat; [ ] = remark or other dose. % is set by controls: 0 for no effect and ±100 for the full control effect.

SMILES	LASV entry inh	MARV entry inh	HCV inh	Vaccinia Venus	VACV mCherry inh	HCMV inh
O=C(Nc1cccc(Cl)c1)c1csc(C(O)c2cccc(C(F)(F)F)c2)n1 (stereo not given)	nt	nt	nt	nt	nt	21
CC(C)C[C@H](NC(=O)C1OC1C(=O)O)C(=O)NCCCCN=C(N)N (stereo not given in full)	?	4.1µM*	nt	nt	nt	nt
CCC1(C)Cc2c(sc3nnn(CC(=O)Nc4ccccc4)c(=O)c23)CO1 (stereo not given)	-15%	-2%	-27%	nt	nt	-39
Cc1ccc(-n2c(SCc3ccccc3F)nc3[nH]ncc3c2=O)cc1Cl	?	nt	nt	-7%	-18%	?
O=C(COc1ccccc1)N1CCN(c2ncccn2)CC1	15%	14%[46.1 µM]	20%	-1%	3%	-26
CC(C)c1ccc(C2Sc3ccccc3NC3=C2C(=O)c2ccccc23)cc1 (stereo not given)	18%[46.1 µM]	?	nt	-19%	-14%	-100*
Cc1c(-c2nc(N)nc(Nc3ccc(F)cc3)n2)oc2ccccc12	-6%	?	10µM*	?	nt	62
CC(=O)c1c(C)[nH]c(C(=O)OCC(=O)NCc2ccc(Cl)cc2)c1C	nt	nt	11µM*	nt	nt	-37
Cc1cc(C)c2sc(N(CCN(C)C)C(=O)c3ccc4ccccc4c3)nc2c1	nt	nt	?	nt	nt	+
Cc1cc(C)cc(NC(=O)C2CCCN(C(=O)c3cnn(-c4ccccc4)c3-n3cccc3)C2)c1 (stereo not given)	-24%[46.1 µM]	?	nt	-18%	-28%	-26
Cc1ccccc1NC(=O)CCn1cnc2onc(-c3ccc(F)cc3)c2c1=O	?	nt	nt	-20%	-4%	-39
CCC(NC(=O)c1cc(COc2cncc(Cl)c2)on1)c1ccc(C)cc1 (stereo not given)	-21%	?	-22%	-5%	-24%	-99*
COc1ccc(N(CC(=O)N/N=C/c2cccs2)S(=O)(=O)c2ccccc2)cc1	?	-12%[46.1 µM]	?	-11%	-5%	-67*
CCOc1ccccc1C1C(C(=O)N2CCCCC2)=C(C)Nc2nc3ccccc3n21 (stereo not given)	11%[46.1 µM]	-13%[46.1 µM]	nt	2%	-13%	10
C=CCn1c(COc2ccccc2F)nnc1SCC(=O)c1c[nH]c2ccccc12	?	13µM*	?	-26%	-15%	-34
CN1CCN(C2=C(Cl)C(=O)N(C3CCCCC3)C2=O)CC1	1%	17%	?	nt	nt	-95*
C[C@@H]1CN([C@@H](C)CO)C(=O)c2cc(NC(=O)Nc3ccc(F)cc3)ccc2O[C@@H]1CN(C)Cc1ccc(Oc2ccccc2)cc1	nt	nt	?	10µM*	?	10
O=S(=O)(NCc1nnc2n1CCN(Cc1ccccc1Cl)CC2)c1ccccc1	nt	nt	nt	-10%	i	nt
COc1ccc(C(=O)Nc2ccc3c(c2)CCCN3S(=O)(=O)c2ccc(C)cc2)c(OC)c1	-4%[46.1 µM]	nt	nt	-11%	-7%	-11
COc1cccc(CNC(=O)N2CCc3c(sc4c3CCCC4)C2c2ccc(F)cc2)c1 (stereo not given)	?	nt	nt	-28%	?	-26
Cc1ccc(O)c(C(=O)CC(=O)c2ccc(C(C)(C)C)cc2)c1	nt	nt	?	nt	nt	-34
NS(=O)(=O)c1ccc(NC(=O)COc2ccc(C(=O)c3ccc(F)cc3)cc2)cc1	nt	nt	14µM*	nt	nt	-23
C[C@H](c1ccccc1)N1C[C@@H](COCc2ccccc2)Oc2cc(N3CCC[C@H]3CO)ccc2S1(=O)=O	nt	nt	nt	-6%	12%	?
COc1ccc(C(=O)NCCS(=O)(=O)NCc2ccccc2)cc1	-1%	-19%	-1%	-9%	i	-98*
COc1ccc2c(c1)[C@H]1[C@H](CO2)[C@H](c2ccccc2)[C@]2(C)C(=O)N(Cc3ccc(C)cc3)CC(=O)N12	nt	nt	10µM*	?	-20%	nt
SMILES	LASV entry inh	MARV entry inh	HCV inh	Vaccinia Venus	VACV mCherry inh	HCMV inh
CSC(=N/N=C(\N)c1cnccn1)SC	11%	1%	19%	-8%	i	-36
c1ccc2c(-c3ccc(OCCN4CCCCC4)cc3)c(-c3ccsc3)sc2c1	nt	nt	?	-29%	?	-23
COc1ccccc1NS(=O)(=O)c1cccc(C(=O)N/N=C/c2ccc([N+](=O)[O-])o2)c1	14µM*	?	11µM*	?	?	-36
Cc1cccc(N2CCN(C(=S)c3ccccc3)CC2)c1	-7%	?	-2%	2%	-16%	-27
CN(Cc1ccccc1)Cc1c(O)ccc2c(=O)c(-c3ccccc3)c(C(F)(F)F)oc12	0%[46.1 µM]	-23%[46.1 µM]	nt	-11%	-14%	3
O=C1/C(=C\c2ccco2)SC(=S)N1Cc1ccccc1	-14%	15%[46.1 µM]	?	-1%	i	-19
Cc1ccccc1-n1nc(C)c2cc(C(=O)N3CCN(S(=O)(=O)c4ccc(F)cc4)CC3)sc21	?	21µM*!	?	nt	nt	-22
Cc1ccc(-c2csc(-c3ccncc3)n2)cc1	nt	nt	-9%	nt	nt	53
CCCNC(=O)C1(C)CCN1C(=O)c1ccccc1CCc1ccccc1 (stereo not given)	nt	nt	nt	-3%	-3%	-61*
N#Cc1sc2nc(-c3ccccc3)cc(-c3ccco3)c2c1N	?	3%	13µM*	-2%	-7%	9
N#C/C(=C\c1c(N2CCCCC2)nc2ccccn2c1=O)C(=O)NC1CCS(=O)(=O)C1 (stereo not given)	9%	3%	6%	-19%	-5%	7
Cc1ccccc1C(=O)NCc1ccc2c(c1)CCN2C(=O)c1ccccc1	-30%[46.1 µM]	nt	nt	?	-23%	-31
CCn1c(C)c(C)c2cc(C(=O)N3CCc4ccccc4C3)ccc21	nt	nt	?	nt	nt	-85*
Fc1ccc(-n2ncc3c(N4CCN(c5ccccc5F)CC4)ncnc32)cc1	26%[46.1 µM]	nt	nt	-12%	-1%	-7
CN([C@@H](Cc1ccc(OS(=O)(=O)c2cccc3cnccc23)cc1)C(=O)N1CCN(c2ccccc2)CC1)S(=O)(=O)c1cccc2cnccc12	?	?	2.8µM*	-11%	-4%	nt
Fc1cccc(CN(C2=NCCN2)c2c(Cl)cccc2Cl)c1	nt	nt	?	-21%	-10%	-63*
CCOc1ccc(CNC(=O)c2cnc(SC)nc2C)cc1	-4%[46.1 µM]	nt	nt	0%	-3%	-19
Cc1cc2c(NC(=O)Nc3ccc(C(C)(C)C)cc3)cccc2nn1	nt	nt	14µM*	nt	nt	2
CC1(C(=O)NCC2CCOCC2)Cc2c(-c3cccc(C(F)(F)F)c3)ccnc2O1 (stereo not given)	nt	nt	nt	?	-14%	7
C/C(=N\Nc1cc(N2CCOCC2)nc(C)n1)c1ccc(F)cc1	?	2.8µM*	?	-13%	i	60
COc1ccc2c(c1)cc1c(=O)n(CC(=O)NCCCc3ccccc3)nc(C)n12	nt	-2%[46.1 µM]	nt	-10%	-2%	7
C[C@H]1[C@@H](NC(=O)Nc2ccc(Cl)cc2)CC[C@@]23CCCN2C(=O)CCC[C@@H]13	nt	nt	nt	nt	nt	-9
COC(=O)CC=C[C@@H](C)[C@@H](C=NOC[C@@H](O)COCc1ccco1)NS(=O)(=O)c1ccc(C)cc1	nt	21%[14.2 µM]	nt	nt	nt	nt
